Assay [1] can be described thus: Quantitative High-Throughput drug screen in 47 multiple myeloma cell lines against the NCATS MIPE library collection: JIM3_ECACC cell viability assay (AID 1918963; note: nearly all actives have a fitted effect of over 35% in size; note: potency is the fitted concentration of half-maximal effect). In a few lines: (§1)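 Viability readout: CellTiter-Glo luminescence following 5 min room-temperature incubation with reagent. Prior exposure: 48 h, 37C, humidified 5% CO2, 500 cells per well.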
The nature of assay [2]: Quantitative High-Throughput drug screen in 47 multiple myeloma cell lines against the NCATS MIPE library collection: JIM1_ECACC cell viability assay (AID 1918964). The text has this:
(§2) PI: Beverly A. Mock Ph.D.
(§3) Laboratory of Cancer Biology and Genetics,
(§4) Center for Cancer Research, National Cancer Institute,
(§5) National Institute of Health, Bethesda, Maryland
(§6) Drug resistance and disease progression are common in multiple myeloma (MM) patients, underscoring the need for new therapeutic combinations. […] We hypothesized that effective combinations would reduce MYC expression and enhance p16 activity. […] These preclinical data identify potentially useful drug combinations for evaluation in drug-resistant MM and reveal potential mechanisms of combined drug sensitivity.
(§7) Described herein is the primary MIPE qHTS used to cherrypick compounds. Validated compounds were then further tested for potential synergistic activiy.
(§8) [1] Peat TJ, Gaikwad SM, Dubois W, Gyabaah-Kessie N, Zhang S, Gorjifard S, Phyo Z, Andres M, Hughitt VK, Simpson RM, Miller MA, Girvin AT, Taylor A, Williams D, D'Antonio N, Zhang Y, Rajagopalan A, Flietner E, Wilson K, Zhang X, Shinn P, Klumpp-Thomas C, McKnight C, Itkin Z, Chen L, Kazandijian D, Zhang J, Michalowski AM, Simmons JK, Keats J, Thomas CJ, Mock BA. Drug combinations identified by high-throughput screening promote cell cycle transition and upregulate Smad pathways in myeloma. Cancer Lett. 2023 Aug 1;568:216284. doi: 10.1016/j.canlet.2023.216284. Epub 2023 Jun 24. PMID: 37356470; PMCID: PMC10408729.
(§9) SEQUENCE No. (e.g., 1, 2, 3, etc.); […] (e.g., Cells, Incubation, Reagent, etc.); VALUE and DESCRIPTION.
(§10) 1; Cells; 5 uL; white, solid bottom 1536-well Greiner assay plate.
(§11) 2; Compounds; 23 nL; Kalypsis pin tool (Wako USA) equipped with a 1536-well pin head to transfer to the assay plates.
(§12) 3; Incubation; 48 hours; 37C incubation.
(§13) 4; Reagent;5uL; CellTiter Glo (Promega).
(§14) 5; Detector; 425V; Luminescence; Viewlux PerkinElmer.
(§15) NOTES (numbers refer to Sequence numbers above)
(§16) 1. The cell-based screening methods employed in this study were like those previously published. Briefly, the corresponding myeloma cell lines were screened in 1,536-well plates with 500 cells, 5-uL per well for inhibition of cell viability (assessed by measuring ATP levels with CellTiterGlo).
(§17) 2. NCATS MIPE 4.0 library of approved and investigational drugs were added using the Kalypsis pin tool. Wells treated with DMSO only for 100% viability and media only wells for 0% viability were used as controls.
(§18) 3. The assay plates were covered and incubated for 48 hours in a 37C, 5% CO2 incubator with controlled humidity.
(§19) 4. After 48 hours, CellTilter-GloTM luminescent substrate mix (Promega) reagent was added to the assay plate and plates we incubated for 5 min at room temperature.
(§20) 5. Signal was measured as median relative luminescence units on a ViewLux (PerkinElmer) multiplate reader.
(§21) [1] Heske CM, Davis MI, Baumgart JT, Wilson K, Gormally MV, Chen L, Zhang X, Ceribelli M, Duveau DY, Guha R, Ferrer M, Arnaldez FI, Ji J, Tran HL, Zhang Y, Mendoza A, Helman LJ, Thomas CJ. Matrix Screen Identifies Synergistic Combination of PARP Inhibitors and Nicotinamide Phosphoribosyltransferase (NAMPT) Inhibitors in Ewing Sarcoma. Clin Cancer Res. 2017 Dec 1;23(23):7301-7311. doi: 10.1158/1078-0432.CCR-17-1121. Epub 2017 Sep 12. PMID: 28899971; PMCID: PMC6636827.

A short description of assay [3]: Quantitative High-Throughput drug screen in 47 multiple myeloma cell lines against the NCATS MIPE library collection: JJN3_DSMZ cell viability assay (AID 1918966; note: nearly all actives have a fitted effect of over 50% in size; note: potency is the fitted concentration of half-maximal effect). In a few lines: (§22)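 Primary qHTS used for cherry-picking: cells at 500/well, library compounds for 48 h (37C, 5% CO2), luminescent ATP assay.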
A short description of assay [4]: Quantitative High-Throughput drug screen in 47 multiple myeloma cell lines against the NCATS MIPE library collection: H1112_PLB cell viability assay (AID 1918967; note: nearly all actives have a fitted effect of over 30% in size; note: potency is the fitted concentration of half-maximal effect). Put shortly: as §22
The nature of assay [5]: Quantitative High-Throughput drug screen in 47 multiple myeloma cell lines against the NCATS MIPE library collection: Karpas25_ECACC cell viability assay (AID 1918968; note: nearly all actives have a fitted effect of over 35% in size; note: potency is the fitted concentration of half-maximal effect).
Description: as §2, §3, §4, §5, §6, §7, §8, §9, §10, §11, §12, §13, §14, §15, §16, §17, §18, §19, §20, §21

A short description of assay [6]: Quantitative High-Throughput drug screen in 47 multiple myeloma cell lines against the NCATS MIPE library collection: KMS27_JCRB cell viability assay (AID 1918970). Note: nearly all actives have a fitted effect of over 30% in size. Note: potency is the fitted concentration of half-maximal effect. In a few lines:
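Each line is seeded at 500 cells per well and treated with library compounds for 48 hours under 37 °C, 5% CO2. CellTiter-Glo is then added for 5 min at room temperature before median relative luminescence is recorded.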

Assay [7] in a line: Quantitative High-Throughput drug screen in 47 multiple myeloma cell lines against the NCATS MIPE library collection: KMS12BM_JCRB cell viability assay (AID 1918971). Note: nearly all actives have a fitted effect of over 35% in size. Note: potency is the fitted concentration of half-maximal effect. In a few lines: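 Steps: seed 500 cells per well; pin-transfer MIPE 4.0 library; incubate 48 h at 37C, 5% CO2, humidified; add CellTiter-Glo, 5 min room temperature; read luminescence.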
A short description of assay [8]: Quantitative High-Throughput drug screen in 47 multiple myeloma cell lines against the NCATS MIPE library collection: Karpas417_ECACC cell viability assay (AID 1918961). Note: potency is the fitted concentration of half-maximal effect. In a few lines: (§23)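 Approved and investigational drugs from MIPE 4.0 were added by pin tool to 500 cells per well. After 48 hours at 37C, ATP-based CellTiter-Glo luminescence indicated remaining viability.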

Assay [9] is described as follows: Quantitative High-Throughput drug screen in 47 multiple myeloma cell lines against the NCATS MIPE library collection: KHM11_PLB cell viability assay (AID 1918962). Note: nearly all actives have a fitted effect of over 35% in size. Note: potency is the fitted concentration of half-maximal effect. In a few lines: as §1
A short description of assay [10]: Quantitative High-Throughput drug screen in 47 multiple myeloma cell lines against the NCATS MIPE library collection: INA6_PLB cell viability assay (AID 1918965; note: nearly all actives have a fitted effect of over 55% in size; note: potency is the fitted concentration of half-maximal effect). Put shortly: as §23

Records with an inconclusive call do not appear. Calls of active or inactive are those of the source. Calls come from the whole dose curve; as a rule, active = well fitted curve in the direction sought with a large enough effect; inconclusive = small, poorly fitted or top-dose-only effect, or another doubt; inactive = no such curve, though single readings can be large; an effect the other way counts as inactive or inconclusive.

On to `C[C@]12CC[C@@H]3c4ccc(OC(=O)N(CCCl)CCCl)cc4CC[C@H]3[C@@H]1CC[C@@H]2OP(=O)(O)O`, for which the Potency entry in [1], in [3], in assay [4], in assay [5], in [6] and in assay [7] was “inactive” in each case. Further, the molecule was classed as inactive in [2].
Turning to `O=P1(N(CCCl)CCCl)NCCCO1` (stereo not given), the Potency result in assay [8], in assay [9] and in assay [4] was “inactive” throughout. Also, the Potency in assay [6] is 20.9 µM (active).
In the case of `C[C@]12CCC(=O)C=C1CC[C@@H]1[C@H]3CC[C@](C)(O)[C@@]3(C)CC[C@@H]12`, the Potency result in assay [1] and in assay [4] was “inactive” throughout. For the same molecule, the outcome in assay [2] was inactive. Further, the Potency in [7] is 34 µM (active).
Turning to `O=C(O)CCCc1ccc(N(CCCl)CCCl)cc1`, the Potency result in [1] and in assay [4] was “inactive” in each case. Moreover, in [10], the Potency is 18.7 µM (active).
As for `CC(C)c1cccc(C(C)C)c1O`, the Potency result in assay [1], in assay [10], in [4] and in [5] was “inactive” throughout. Besides, in [2], the call was inactive.
`CN1C(=O)COc2c(C(=O)NC3CN4CCC3CC4)cc(Cl)cc21` (stereo not given): the Potency result in assay [9], in [1], in assay [4], in assay [5] and in [7] was “inactive” each time.
In the case of `C[C@](O)(CS(=O)(=O)c1ccc(F)cc1)C(=O)Nc1ccc(C#N)c(C(F)(F)F)c1`, the Potency is 0.935 µM (active) in assay [8]; 0.833 µM (active) in assay [9]; 2.35 µM (active) in assay [1]; 1.18 µM (active) in assay [10]; 4.69 µM (active) in assay [3]; 0.662 µM (active) in assay [4]. The Potency is 0.418 µM (active) in assay [5] and 26.4 µM (active) in assay [7]. In addition, the Potency entry in [6] was “inactive”.
Take `CC(NC(C)(C)C)C(=O)c1cccc(Cl)c1` (stereo not given): the Potency result in assay [1], in assay [10], in assay [3] and in assay [6] was “inactive” each time. The Potency in assay [5] was 3.72 µM (active).
On to `CN1C(=O)CCS(=O)(=O)C1c1ccc(Cl)cc1` (stereo not given), for which the Potency entry in [1], in [10], in assay [3], in assay [6] and in assay [7] was “inactive” each time. In [2], the molecule was called inactive. Moreover, in assay [4], the Potency is 16.6 µM (active).
With `COc1cc(OC)c(OC)cc1C=O`, the Potency entry in assay [1], in assay [10], in assay [4] and in [5] was “inactive” each time. Also, in [2], the molecule was called inactive. For the same molecule, the Potency in assay [6] is 0.0047 µM (active).
Take `C[C@]12CC[C@H]3[C@@H](CC[C@@]45O[C@H]4C(O)=C(C#N)C[C@]35C)[C@H]1CC[C@H]2O`: the Potency result in assay [8], in [1], in assay [5] and in assay [7] was “inactive” throughout. In addition, the molecule was classed as inactive in [2]. Also, the Potency in assay [3] is 18.7 µM (active).
Turning to `CCC1(c2ccc(N)cc2)CCC(=O)NC1=O` (stereo not given), the Potency entry in assay [1], in assay [10], in [4], in assay [5] and in assay [6] was “inactive” each time.
For `CC(C)C[C@H](CN)CC(=O)O`, the Potency result in assay [8], in [9], in [1], in [10], in assay [4] and in assay [5] was “inactive” throughout. For the same molecule, the Potency result in assay [6] was “inactive”. Moreover, the result in [2] was inactive. For the same molecule, the Potency in [7] was 9.35 µM (active).

These data come from PubChem BioAssay (NCATS).
